# Data reported in the supplement of paper PMC8728848.
# Only a selection was taken, and the strongest signals are over-represented in it overall.
# B1: NanH (Corynebacterium diphtheriae), C6JSW6 (protein)
# chain: MYSSNRTYSRAILGLSAVLTLSFTSLVAPVNAEEPETVVPATAELEGEVAATLPSAETGLLDAAPPKPVARGAAGDLQLPAVNEKEVFEEGRVIRAPEPDQSRCYRIPALVTAKNGDLLLAFDNRYGGGDGAKTWCRDAPYENMKRINRQNMQTDIQLYRSVDNGQSFEDFGYIAQGTADVRELSYTDPALVTDRTTGKIFAFFVRAYDYRVGQSSAGFNEGDVEAEIQKRDVQDTVVVESLDGGQTWGNMRLLSALTAKVSSISTGDTIFDGRGRFVTSGAGIQLQYGEHAGRLIVPISVDIDPKDSAKFINLAIYSDDHGQTWQAGIGTAGGAGFSGDVSKIVELSDGRLMMSSKDNDKPRWVSYSEDQGENWSTPKRKIIAPPQHPEKHNTGINVGLIRAYPNAPENSAAARVLLYSAPIDQRYSHKHTEDGRNNGWVMGSCDDGKTWSFGRQIEKNRFQYSSMTVMSDGNIGMVYESGDFSTGMNLKFAKFNMAWLGADCHSNEALGLTGDIDKEIVEAQEKAAEATKEAQEAAEKVQKLTEELAAARKENDELKNQVKGFKEAVGDLANEAEDLADKVFKLETAVTEAKEKATVAEKAASDAVTQLQKAESIAEEQKAKAESAAAEAQALREKLERLEGSILTVKENPEAEEIADLSSTAKDAADAARRAATDANGALSGQKQDEEKPAMGLMGILKVLAGIIPLVAIIATIFQTFRLPFNIPGMR
# Legend:
# Test in all cases: glycan array binding signal (z-score within array); higher = stronger binding
# Conditions in all cases: glycan notation: IUPAC condensed, linker removed
# [1] = target: Fuc(a1-2)Gal(b1-4)GlcNAc(b1-2)Man(a1-3)[Fuc(a1-2)Gal(b1-4)GlcNAc(b1-2)Man(a1-6)]Man(b1-4)GlcNAc(b1-4)[Fuc(a1-6)]GlcNAc
# Outline: (§1)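 From the Consortium for Functional Glycomics database, 3228 arrays were curated, keeping only those whose protein sequence was available. Binding is given as a within-array Z-score averaged across arrays sharing a protein sequence and across linkers. Negative Z-scores can be read as non-binding.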
# [2] = target: Fuc(a1-2)Gal(b1-4)[Fuc(a1-3)]GlcNAc(b1-3)GalNAc
# Outline: as §1
# [3] = target: Fuc(a1-2)Gal6S(b1-4)GlcNAc
# Outline: as §1
# [4] = target: Fuc(a1-2)[Gal(a1-3)]Gal(b1-3)GlcNAc(b1-2)Man(a1-3)[Fuc(a1-2)[Gal(a1-3)]Gal(b1-3)GlcNAc(b1-2)Man(a1-6)]Man(b1-4)GlcNAc(b1-4)[Fuc(a1-6)]GlcNAc
# Outline: as §1
# [5] = target: Fuc(a1-2)[Gal(a1-3)]Gal(b1-4)[Fuc(a1-3)]GlcNAc(b1-3)GalNAc
# Outline: as §1
# [6] = target: Fuc(a1-2)[GalNAc(a1-3)]Gal(b1-4)GlcNAc(b1-3)Gal(b1-4)GlcNAc
# Outline: as §1
# Gal(a1-2)Gal = target: Gal(a1-2)Gal
# Outline: as §1
# Gal(b1-2)Gal = target: Gal(b1-2)Gal
# Outline: as §1
# [7] = target: Gal(b1-3)GalNAc(a1-3)[Fuc(a1-2)]Gal(b1-4)Glc
# Outline: as §1
# [8] = target: Gal(b1-3)GlcNAc(b1-3)Gal(b1-4)Glc
# Outline: as §1
# [9] = target: Gal(b1-3)GlcNAc(b1-3)GalNAc
# Outline: as §1
# [10] = target: Gal(b1-3)[Fuc(a1-4)]GlcNAc(b1-2)Man(a1-3)[Gal(b1-3)[Fuc(a1-4)]GlcNAc(b1-2)Man(a1-6)]Man(b1-4)GlcNAc(b1-4)[Fuc(a1-6)]GlcNAc
# Outline: as §1
# [11] = target: Gal(b1-3)[Fuc(a1-4)]GlcNAc(b1-3)Gal(b1-3)[Fuc(a1-4)]GlcNAc
# Outline: as §1
# Gal(b1-4)Gal = target: Gal(b1-4)Gal
# Outline: as §1
# [12] = target: Gal(b1-4)GlcNAc(b1-6)Gal(b1-4)GlcNAc
# Outline: as §1
# Gal3S(b1-4)Glc6S = target: Gal3S(b1-4)Glc6S
# Outline: as §1
# [13] = target: Gal3S(b1-4)[Fuc(a1-3)]Glc6S
# Outline: as §1
# [14] = target: GalNAc(a1-3)Fuc(a1-2)Gal(b1-4)GlcNAc(b1-3)[GalNAc(a1-3)Fuc(a1-2)Gal(b1-4)GlcNAc(b1-6)]GalNAc
# Outline: as §1
# GalNAc(b1-3)Gal = target: GalNAc(b1-3)Gal
# Outline: as §1
# [15] = target: GalNAc(b1-4)GlcNAc(b1-2)Man(a1-3)[GalNAc(b1-4)GlcNAc(b1-2)Man(a1-6)]Man(b1-4)GlcNAc(b1-4)GlcNAc
# Outline: as §1
# Glc(a1-4)Glc = target: Glc(a1-4)Glc
# Outline: as §1
# GlcA(b1-3)Gal = target: GlcA(b1-3)Gal
# Outline: as §1
# [16] = target: GlcNAc(a1-4)Gal(b1-4)GlcNAc(b1-3)Gal(b1-4)GlcNAc
# Outline: as §1
# [17] = target: GlcNAc(a1-4)Gal(b1-4)GlcNAc(b1-3)Gal(b1-4)GlcNAc(b1-3)Gal(b1-4)GlcNAc
# Outline: as §1
# [18] = target: GlcNAc(a1-4)Gal(b1-4)GlcNAc(b1-3)Gal(b1-4)[Fuc(a1-3)]GlcNAc(b1-3)Gal(b1-4)[Fuc(a1-3)]GlcNAc
# Outline: as §1
# [19] = target: GlcNAc(b1-4)Gal(b1-4)GlcNAc
# Outline: as §1
# [20] = target: Kdn(a2-3)Gal(b1-4)[Fuc(a1-3)]GlcNAc
# Outline: as §1
# [21] = target: Man(a1-2)Man(a1-3)[Man(a1-2)Man(a1-6)]Man(a1-6)[Man(a1-2)Man(a1-2)Man(a1-3)]Man
# Outline: as §1
# [22] = target: Man(a1-2)Man(a1-3)[Man(a1-6)]Man(a1-6)[Man(a1-2)Man(a1-3)]Man(b1-4)GlcNAc(b1-4)GlcNAc
# Outline: as §1
# Man(a1-3)[Man(a1-6)]Man = target: Man(a1-3)[Man(a1-6)]Man
# Outline: as §1
# Neu5Ac(a2-3)Gal = target: Neu5Ac(a2-3)Gal
# Outline: as §1
# [23] = target: Neu5Ac(a2-3)Gal(b1-3)GalNAc6S
# Outline: as §1
# [24] = target: Neu5Ac(a2-3)Gal(b1-4)GlcNAc(b1-2)Man(a1-3)[GlcNAc(b1-2)Man(b1-4)GlcNAc(b1-2)Man(a1-6)]Man(b1-4)GlcNAc(b1-4)GlcNAc
# Outline: as §1
# [25] = target: Neu5Ac(a2-3)Gal6S(b1-4)GlcNAc
# Outline: as §1
# [26] = target: Neu5Ac(a2-6)Gal(b1-4)GlcNAc(b1-2)Man(a1-3)[GlcNAc(b1-2)Man(a1-6)]Man(b1-4)GlcNAc(b1-4)GlcNAc
# Outline: as §1
# [27] = target: Neu5Ac(a2-6)Gal(b1-4)GlcNAc(b1-2)Man(a1-3)[Man(a1-6)]Man(b1-4)GlcNAc(b1-4)GlcNAc
# Outline: as §1
# [28] = target: Neu5Gc(a2-3)Gal(b1-4)GlcNAc
# Outline: as §1
# Neu5Gc(a2-6)GalNAc = target: Neu5Gc(a2-6)GalNAc
# Outline: as §1
binder,measurement,setting,value
B1,glycan array binding signal (z-score),[1],1.01
same,glycan array binding signal (z-score),[2],3.22
same,glycan array binding signal (z-score),[3],0.001
same,glycan array binding signal (z-score),[4],1.3
same,glycan array binding signal (z-score),[5],-0.377
same,glycan array binding signal (z-score),[6],0.149
same,glycan array binding signal (z-score),Gal(a1-2)Gal,-1.72
same,glycan array binding signal (z-score),Gal(b1-2)Gal,2.93
same,glycan array binding signal (z-score),[7],1.05
same,glycan array binding signal (z-score),[8],-1.28
same,glycan array binding signal (z-score),[9],-1.71
same,glycan array binding signal (z-score),[10],2.84
same,glycan array binding signal (z-score),[11],-0.787
same,glycan array binding signal (z-score),Gal(b1-4)Gal,-1.5
same,glycan array binding signal (z-score),[12],1.11
same,glycan array binding signal (z-score),Gal3S(b1-4)Glc6S,-0.269
same,glycan array binding signal (z-score),[13],-0.594
same,glycan array binding signal (z-score),[14],0.818
same,glycan array binding signal (z-score),GalNAc(b1-3)Gal,-1.91
same,glycan array binding signal (z-score),[15],3.38
same,glycan array binding signal (z-score),Glc(a1-4)Glc,-0.111
same,glycan array binding signal (z-score),GlcA(b1-3)Gal,2.74
same,glycan array binding signal (z-score),[16],3.02
same,glycan array binding signal (z-score),[17],-1.05
same,glycan array binding signal (z-score),[18],3.97
same,glycan array binding signal (z-score),[19],-0.683
same,glycan array binding signal (z-score),[20],-0.213
same,glycan array binding signal (z-score),[21],3.74
same,glycan array binding signal (z-score),[22],-0.263
same,glycan array binding signal (z-score),Man(a1-3)[Man(a1-6)]Man,-0.151
same,glycan array binding signal (z-score),Neu5Ac(a2-3)Gal,0.353
same,glycan array binding signal (z-score),[23],1.83
same,glycan array binding signal (z-score),[24],0.603
same,glycan array binding signal (z-score),[25],-1.04
same,glycan array binding signal (z-score),[26],0.122
same,glycan array binding signal (z-score),[27],-0.077
same,glycan array binding signal (z-score),[28],-0.068
same,glycan array binding signal (z-score),Neu5Gc(a2-6)GalNAc,0.15
